Results on 4 compounds are retold here after PubChem BioAssay AID2283179 (EPA ToxCast).

Structures are written as SMILES. Results filed as inconclusive are left out. The source made the active and inactive calls. Rule for the calls: active = hit-call score of the fitted dose curve at least 0.9, where 1 is the maximum; inconclusive = response in the unintended direction; inactive = score below 0.9.

Sequence of human Microtubule Affinity Regulating Kinase 1 (MARK1), MARK1 (gene 4139) (Q9P0L2 whole entry, looked up): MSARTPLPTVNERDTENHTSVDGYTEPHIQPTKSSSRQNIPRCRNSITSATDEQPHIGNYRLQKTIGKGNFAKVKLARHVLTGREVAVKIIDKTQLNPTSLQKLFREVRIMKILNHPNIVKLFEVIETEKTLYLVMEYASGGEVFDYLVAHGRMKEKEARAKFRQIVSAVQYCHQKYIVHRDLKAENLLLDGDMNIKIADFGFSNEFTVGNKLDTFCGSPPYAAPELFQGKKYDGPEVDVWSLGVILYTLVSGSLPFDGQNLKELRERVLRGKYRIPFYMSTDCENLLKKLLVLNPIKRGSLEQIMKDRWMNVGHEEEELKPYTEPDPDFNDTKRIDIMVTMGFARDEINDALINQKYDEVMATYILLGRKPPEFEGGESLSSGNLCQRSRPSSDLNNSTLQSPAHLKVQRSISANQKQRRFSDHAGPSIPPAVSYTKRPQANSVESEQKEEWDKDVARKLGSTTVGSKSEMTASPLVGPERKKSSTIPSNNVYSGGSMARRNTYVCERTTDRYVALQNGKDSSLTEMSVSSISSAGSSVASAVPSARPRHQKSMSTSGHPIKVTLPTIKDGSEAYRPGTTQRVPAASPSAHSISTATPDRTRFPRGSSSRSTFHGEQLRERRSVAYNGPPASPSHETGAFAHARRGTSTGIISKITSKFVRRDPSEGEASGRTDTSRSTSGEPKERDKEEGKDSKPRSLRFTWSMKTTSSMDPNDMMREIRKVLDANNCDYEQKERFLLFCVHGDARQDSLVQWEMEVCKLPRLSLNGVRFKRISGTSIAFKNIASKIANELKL

This test addresses human Microtubule Affinity Regulating Kinase 1 (MARK1), MARK1 (gene 4139) (UniProt Q9P0L2). Put plainly: NVS_ENZ_hMARK1: NovaScreen (NVS) Enzymatic Assay for human Microtubule Affinity Regulating Kinase 1 (MARK1). Here is the method: NVS_ENZ_hMARK1 is a biochemical, single-readout assay that uses extracted gene-proteins in a cell-free assay. Measurements were taken 1 hour after chemical dosing in a 384-well plate.NVS_ENZ_hMARK1 is one of one assay component(s) measured or calculated from the NVS_ENZ_hMARK1 assay. It is designed to make measurements of enzyme activity, a form of enzyme reporter, as detected with fluorescence intensity signals by Fluorescence and electrophoretic mobility shift technology.Data from the assay component NVS_ENZ_hMARK1 was analyzed into 1 assay endpoint. This assay endpoint, NVS_ENZ_hMARK1, was analyzed in the positive analysis fitting direction relative to DMSO as the negative control and baseline of activity. Using a type of enzyme reporter, loss-of-signal activity can be used to understand changes in the enzymatic activity as they relate to the gene MARK1. Furthermore, this assay endpoint can be referred to as a primary readout, because this assay has produced multiple assay endpoints where this one serves a enzymatic activity function. To generalize the intended target to other relatable targets, this assay endpoint is annotated to the kinase intended target family, where the subfamily is serine/threonine kinase.
Binding assays used specific radioligands (tritiated, iodinated) with non-radioactive competitive displacement ligands in agonist or antagonist protocols (as indicated) and various reference compounds and inhibitors to titrate specific binding to receptors and transporters. Most enzyme assays (CYPs, kinases, phosphatases, proteases, HDACs) used recombinant protein and specific substrates (fluorescence mostly, some colorimetric and radioactive) and inhibitors, followed by a biochemical separation of substrate and product. All assays for the biochemical HTS were initially run in duplicate at a single concentration (10 uM for CYP450 assays and 25 uM for all others). Assay-chemical combinations meeting a pre-defined threshold (e.g., 30% inhibition and other criteria defined below) were then run in singleton concentration-response format with maximum concentration of 20 uM for CYPs and 50 uM for all others. Each assay was run with positive and negative controls, and concurrent controls on every plate. The follow-up (secondary) screen tested active chemical-pairs in concentration series, as well as a few additional assays not tested in the primary screen, some selected negative inactives, and several cases re-run in the concentration series for confirmatory purposes.
Turning to `O=C(Nc1ccc([N+](=O)[O-])cc1Cl)c1cc(Cl)ccc1O`, the call was inactive.

Take `S=C([S-])NCCNC(=S)[S-].[Mn+2]`: the AC50 was 406 nM (active).

With `O=C(O)C1(C(=O)Nc2ccc(Cl)cc2Cl)CC1`, the AC50 was 7850 nM (active).

On to `S=C(S)NCCNC(=S)S.[Mn+2].[S-]C([S-])=NCCN=C([S-])[S-].[Zn+2]`, for which the AC50 is 1380 nM (active).

One may read the AC50 as the midpoint of the concentration-response curve, whichever way the signal moves.
